# According to PubChem BioAssay (Tox21):
# Results filed as inconclusive are left out. The source made the active and inactive calls. Calls come from the whole dose curve; as a rule, active = well fitted activation curve with a large enough effect in the repeat runs; inconclusive = weak or mixed curves; inactive = flat fitted curve, though single readings scatter.
# Target: Nuclear receptor subfamily 1 group I member 2 (Homo sapiens) (UniProt O75469)
# Experiment: Human pregnane X receptor (PXR) activation by small molecules, qHTS assay (AID 1346985); note: nearly all actives have a fitted effect of over 40% in size
# Conditions: DPX-2 HepG2 CYP3A4-luciferase, 24 h; series mostly up to 38.3 µM; activation: at the top concentration
# Procedure, shortened: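 DPX-2 cells (HepG2 co-transfected with a PXR response element and a CYP3A4-promoter luciferase construct) were seeded at 2,000 per well, rested 5 hr at 37C, then exposed to DMSO-dissolved compounds for 24 hr. Activation was read as luciferase luminescence.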
# % is set by controls: 0 for no effect and ±100 for the full control effect; potency is the fitted concentration of half-maximal effect.
SMILES,activation,Potency
CC(=O)c1ccc2c(c1)N(CCCN1CCN(CCO)CC1)c1ccccc1S2,21.1% (inactive),–
Cc1cc(/C=C/c2ccc3cc(N(C)C)ccc3[n+]2C)c(C)n1-c1ccccc1,-14.9% [at 17.1 µM] (inactive),–
CC(C)(C)C1(O)CCN2CC3c4ccccc4CCc4cccc(c43)C2C1 (stereo not given),–,14.1 µM (active)
C=C[C@]1(C)C[C@@H](OC(=O)CSC(C)(C)CNC(=O)[C@H](N)C(C)C)[C@]2(C)[C@H](C)CC[C@]3(CCC(=O)[C@H]32)[C@@H](C)[C@@H]1O,–,8.91 µM (active)
C=C[C@]1(C)C[C@@H](OC(=O)CSCCN(CC)CC)[C@]2(C)[C@H](C)CC[C@]3(CCC(=O)[C@H]32)[C@@H](C)[C@@H]1O,–,15.8 µM (active)
O=C(CCCN1CCC(C(=O)c2ccc(F)cc2)CC1)c1ccc(F)cc1,–,15.8 µM (active)
CNC(C)CCC=C(C)C (stereo not given),-1.36% (inactive),–
CCCCC(=O)OCC(=O)[C@]1(O)Cc2c(O)c3c(c(O)c2[C@@H](O[C@H]2C[C@H](NC(=O)C(F)(F)F)[C@H](O)[C@H](C)O2)C1)C(=O)c1c(OC)cccc1C3=O,-0.469% (inactive),–
O=C(O)c1c(Cl)c(Cl)c(Cl)c(Cl)c1-c1c2cc(I)c(=O)c(I)c-2oc2c(I)c(O)c(I)cc12,17.3% (inactive),–
c1ccc2c(c1)Sc1ccccc1N2CCN1CCCC1,–,25.1 µM (active)
